Values without a mark were called inactive. How the calls were made is not given here.
target: Pantothenate synthetase (Mycobacterium tuberculosis (strain ATCC 25618 / H37Rv)) (UniProt P9WIL5); assay: Coupled enzyme confirmation of inhibitors against recombinant Mtb PanC (AID 375); conditions: coupled enzyme assay; at 10 µM, hits give high values;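 further: 0% = full reaction with vehicle and 100% = no enzyme background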
Sequence (P9WIL5 whole entry, looked up): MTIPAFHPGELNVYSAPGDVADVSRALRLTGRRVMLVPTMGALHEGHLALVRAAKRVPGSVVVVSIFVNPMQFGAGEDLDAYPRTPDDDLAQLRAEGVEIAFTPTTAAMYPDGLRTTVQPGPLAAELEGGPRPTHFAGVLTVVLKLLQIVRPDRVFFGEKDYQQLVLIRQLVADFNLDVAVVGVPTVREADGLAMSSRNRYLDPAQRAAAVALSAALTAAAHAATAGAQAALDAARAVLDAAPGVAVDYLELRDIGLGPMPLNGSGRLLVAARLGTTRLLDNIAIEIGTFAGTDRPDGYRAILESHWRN

Row | SMILES | inhibition
1 | COc1ccccc1NC(=O)C1=C(C)Nc2nnnn2C1c1ccccc1OC (stereo not given) | 2%
2 | CCSC1=C(C#N)C(c2ccccc2OC)CC(=O)N1 (stereo not given) | 4%
3 | COc1ccc(C(CNC(=O)CN2C(=O)NC3(CC(C)CC(C)(C)C3)C2=O)N2CCOCC2)cc1 (stereo not given) | 4%
4 | Cc1cc(C)c(C(=O)CSc2nnc(-c3ccccc3Br)o2)cc1C | 2%
5 | CCOC(=O)c1ccc2[nH]c(C)c(CN3CCN(C)CC3)c(=O)c2c1 | 0%
6 | CC1C(O)=C(c2nc3ccccc3[nH]2)C(=N)N1c1ccccc1 (stereo not given) | 9%
7 | Cc1nn(C)c(C)c1CNC(=O)c1cc2n(n1)C(C(F)(F)F)CC(c1cccs1)N2 (stereo not given) | 7%
8 | CCOc1nc(-c2ccccc2O)nc2ccccc12 | 0%
9 | CC1(C)CC(=O)C=C(Nc2ccc(OCC(F)(F)C(F)F)cc2)C1 | 5%
10 | Cc1ccc(CCNC(=O)C2CCN(S(=O)(=O)c3c(C)nn(C)c3C)CC2)cc1 | 0%
11 | O=C(O)CCn1c(=O)c2ccccc2c2ccccc2c1=O | 1%
12 | NS(=O)(=O)c1cc2c(cc1Cl)NC(CSCc1ccccc1)=NS2(=O)=O | 0%
13 | CCOCCCNC(=O)c1ccc2c(c1)N(Cc1ccccc1)C(=O)CS2=O (stereo not given) | 0%
14 | CCOc1ccccc1Nc1nnc(SCC(=O)N2CCCC2)s1 | 0%
15 | CC(=O)C1=C(C)Nc2ncnn2C1c1cccc(OCc2ccccc2)c1 (stereo not given) | 0%
16 | N#Cc1c(-c2ccc3c(c2)OCO3)csc1N | 9%
17 | CC(C)[C@H](NC(=O)NC1CCCC1)C(=O)O | 0%
18 | CCOC(=O)NC(c1ccccc1)C1CCCCC1=O (stereo not given) | 0%
19 | Cc1cc(=O)oc(C)c1C(=O)O | 0%
20 | O=C(OCC(=O)N1CCC(Cc2ccccc2)CC1)c1ccc[nH]c1=O | 0%

Row | SMILES | inhibition
21 | COc1ccccc1S(=O)(=O)n1cc(Cc2ccccc2)c(N)n1 | 0%
22 | CC(C)CCNC(=O)C(c1ccco1)N(CC1CCCO1)C(=O)Cn1nnc2ccccc21 (stereo not given) | 0%
23 | O=C(Nc1ccccc1)N1C(=O)C2(OCCO2)c2ccccc21 | 0%
24 | CCN1CCN(C(c2cccs2)C(C)NC(=O)c2ccccc2)CC1 (stereo not given) | 12%
25 | CC(C)Cn1c(-c2ccc(F)cc2)n[nH]c1=S | 0%
26 | COc1ccccc1N1CCN(C(=O)c2cc(-c3ccc(Cl)c(Cl)c3)on2)CC1 | 0%
27 | Cn1c(=O)oc2cc(S(=O)(=O)N3CCCC(C(=O)NCC4COc5ccccc5O4)C3)ccc21 (stereo not given) | 0%
28 | COc1ccc(CCNC(=O)c2cc(C(C)C)on2)cc1OC | 1%
29 | CCCCN1C[C@H](O)[C@@H](O)[C@H](O)[C@H]1CO | 0%
30 | C=C(Cl)COc1ccc2c(C)cc(=O)oc2c1 | 2%
31 | Cc1cc(C)c2nc(N)sc2c1 | 0%
32 | CCN1CCN(CCCNC(=O)C2c3ccccc3C(=O)N(C)C2c2ccc(OC)cc2)CC1 (stereo not given) | 0%
33 | O=c1c2c(nc3nc(COc4ccccc4)[nH]n13)CCC2 | 0%
34 | O=C(O)Cc1ccccc1C(=O)O | 0%
35 | COc1ccc(C(F)(F)F)cc1NC(=O)c1nc2nc(C)cc(C(F)F)n2n1 | 1%
36 | COc1ccc(OC)c2[nH]c(=O)c(CCNC(=O)C(C)C)cc12 | 0%
37 | Cc1sc(NC(=O)CSc2nc(N)n(CC(=O)c3ccccc3)n2)c(C#N)c1C | 4%
38 | CCCS(=O)(=O)N1CCN(C(=O)CCC2CCCC2)CC1 | 0%
39 | Cc1ccc(C)c(N2CCN(CCCNC(=O)Cn3cc4c(n3)CCCCC4)CC2)c1 | 2%
40 | COc1ccc(S(=O)(=O)n2nc(OC(=O)c3ccc(C)cc3)cc2N)cc1 | 5%

Reference: PubChem BioAssay
